Growth data for twelve molecules are collected here from PubChem BioAssay (NCI).

For this experiment, the system named is HL-60(TB) leukemia. In words: NCI-60 one-dose screen, 48 h (100 = growth as untreated, 0 = no growth, -100 = all killed). To be noted: 10 µM unless noted.

Compounds without any hit were thinned out: in the full panel of roughly 83,000, 20% have a hit.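 Growth was measured after 48 h exposure to one concentration of compound in 96-well plates. Values under 10 count as active.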 Unmarked numbers belong to inactive results. Activity calls are given as the source filed them.

Regarding `O=[N+]([O-])c1ccc(N=Nc2c(O)c(N=Nc3cc([N+](=O)[O-])cc([N+](=O)[O-])c3O)cc(N=Nc3cc(S(=O)(=O)O)cc4cc(S(=O)(=O)O)cc(O)c34)c2O)cc1`, the growth is 87.2%.
With `O=C(O)c1cn(C2CC2)c2cc(N3CCN(C(=O)Nc4nc(-c5ccccc5)cs4)CC3)c(F)cc2c1=O` the figure was 3.14% (active).
As to `c1ccc(N(c2ccccc2)c2ccccc2)cc1`, the growth is 94.2%.
In the case of `CCC(=O)N1C/C(=C/c2ccc(Br)cc2)C(=O)/C(=C/c2ccc(Br)cc2)C1`, the growth is -26.2% (active).
For `CC1SC(c2ccc(N(C)C)cc2)N(NC(=O)C(O)(c2ccccc2)c2ccccc2)C1=O` (configuration not stated), the growth was 84.2%.
In the case of `CC(=O)[C@@]1(O)[C@H](C)C[C@H]2[C@@H]3C=C(C)C4=Cc5c(cnn5-c5ccccc5)C[C@]4(C)[C@H]3[C@@H](O)C[C@@]21C`, the growth was -16% (active).
`NS(=O)(=O)c1ccc(C(=O)NN2C(=O)c3c(Br)c(Br)c(Br)c(Br)c3C2=O)cc1`: the growth was 103%.
Then `O=C1Nc2c(ccc(Cl)c2Cl)/C1=C/c1cc(Br)c(O)c(Br)c1`, with 33%; and `CCOC(=O)c1c(C)nc2c(c1N)/C(=C/c1ccc(OC)cc1)C(=O)N2Cc1ccc(F)cc1`, with 4.72% (active); and `COc1ccc(/C=C2\CCCC3C2=Nc2ccccc2NC3c2ccc(OC)cc2)cc1` (configuration not stated), with 78.2%.
`CCc1ccc(/C=C/c2ccc(O)c3ncccc23)[n+](C)c1`: the growth is 104%.
Then `COc1cc2nc(Nc3cccc(NC(C)=O)c3)nc(N)c2cc1OC`, with 102%.
